Of roughly 8,800 targets only a part is listed; those with a hit were picked by preference. About 0.5% of all pairs of compound and target were hits.
Assays:
Assay in all cases: log2 fold change, soluble protein after heating vs DMSO (PISA); higher = thermal stabilisation; K562 lysate, 10 uM; active = over 0.2 and 3.5 SD of the protein, either way, in both replicates (recomputed)
alvocidib = compound: CN1CC[C@H](c2c(O)cc(O)c3c(=O)cc(-c4ccccc4Cl)oc23)[C@H](O)C1 [alvocidib]
Outline: (§1)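 Log-two fold change in thermal stability relative to solvent controls is reported from duplicates. For each sample, crude K562 extract from dounce-homogenised pellets in PBS pH 7.4 with 1 mM MgCl2, at 1 mg/mL protein, was treated with 10 μM compound for 30 min. Aliquots heated for 3 min across 48°C-58°C were pooled, brought to 0.5% NP-40 at 4°C and cleared at 21,000xg for 90 min. The supernatant was quantified by TMTpro 16plex LC-MS/MS with channel sums equalised.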

Tubastatin A = compound: CN1CCc2c(c3ccccc3n2Cc2ccc(C(=O)NO)cc2)C1 [Tubastatin A]
Outline: as §1

[1] = compound: CNC(=O)C1=CC=CC=C1NC2=NC(=NC=C2Cl)NC3=C(C=C(C=C3)N4CCOCC4)OC
Outline: as §1

defactinib = compound: CNC(=O)c1ccc(Nc2ncc(C(F)(F)F)c(NCc3nccnc3N(C)S(C)(=O)=O)n2)cc1 [defactinib]
Outline: as §1

[2] = compound: CNc1nc(-c2ccc3c(N)n[nH]c3c2)cc(N2C[C@@H](C(=O)NC3CCCCC3)CC[C@H]2C)n1
Outline: as §1

encorafenib = compound: COC(=O)N[C@@H](C)CNc1nccc(-c2cn(C(C)C)nc2-c2cc(Cl)cc(NS(C)(=O)=O)c2F)n1 [encorafenib]
Outline: as §1

[3] = compound: COC(=O)[C@H](CCSC)NC(=O)C1=C(C=C(C=C1)NC[C@H](CS)N)C2=CC=CC=C2
Outline: as §1

alisertib = compound: COc1cc(Nc2ncc3c(n2)-c2ccc(Cl)cc2C(c2c(F)cccc2OC)=NC3)ccc1C(=O)O [alisertib]
Outline: as §1

[4] = compound: COc1cc2nc(-c3cc(F)ccc3O)nc(N[C@@H]3CNC[C@H]3C(C)(C)O)c2cc1OC
Outline: as §1

gefitinib = compound: COc1cc2ncnc(Nc3ccc(F)c(Cl)c3)c2cc1OCCCN1CCOCC1 [gefitinib]
Outline: as §1

Measured: log2 fold change

CKM (UniProt P06732)
inactive: alvocidib -0.126 | Tubastatin A -0.091 | [1] -0.049 | defactinib -0.033 | [2] -0.037 | encorafenib 0.016 | [3] 0.026 | alisertib -0.015 | [4] 0.031 | gefitinib -0.065

DDX20 (UniProt Q9UHI6)
inactive: alvocidib 0.042 | Tubastatin A -0.213 | [1] -0.001 | defactinib -0.03 | [2] -0.026 | encorafenib 0.076 | [3] 0.01 | alisertib 0.016 | [4] -0.006 | gefitinib 0.025

DLG3 isoform 2 (UniProt Q92796)
inactive: alvocidib -0.136 | Tubastatin A 0 | [1] -0.026 | defactinib 0.053 | [2] -0.01 | encorafenib -0.089 | [3] -0.082 | alisertib 0.069 | [4] -0.055 | gefitinib -0.131

CLCN3 isoform 2 (UniProt P51790)
inactive: alvocidib -0.02 | Tubastatin A 0.02 | [1] 0.024 | defactinib -0.015 | [2] 0.033 | encorafenib 0.041 | [3] 0.022 | alisertib -0.007 | [4] -0.002 | gefitinib 0.005

CUX1 isoform 3 (UniProt P39880)
inactive: alvocidib -0.03 | Tubastatin A 0.003 | [1] 0.055 | defactinib -0.006 | [2] 0.005 | encorafenib 0 | [3] 0 | alisertib 0.067 | [4] -0.042 | gefitinib 0.014

CUL1 (UniProt Q13616)
Sequence of UniProt Q13616 (Q13616 whole entry, looked up): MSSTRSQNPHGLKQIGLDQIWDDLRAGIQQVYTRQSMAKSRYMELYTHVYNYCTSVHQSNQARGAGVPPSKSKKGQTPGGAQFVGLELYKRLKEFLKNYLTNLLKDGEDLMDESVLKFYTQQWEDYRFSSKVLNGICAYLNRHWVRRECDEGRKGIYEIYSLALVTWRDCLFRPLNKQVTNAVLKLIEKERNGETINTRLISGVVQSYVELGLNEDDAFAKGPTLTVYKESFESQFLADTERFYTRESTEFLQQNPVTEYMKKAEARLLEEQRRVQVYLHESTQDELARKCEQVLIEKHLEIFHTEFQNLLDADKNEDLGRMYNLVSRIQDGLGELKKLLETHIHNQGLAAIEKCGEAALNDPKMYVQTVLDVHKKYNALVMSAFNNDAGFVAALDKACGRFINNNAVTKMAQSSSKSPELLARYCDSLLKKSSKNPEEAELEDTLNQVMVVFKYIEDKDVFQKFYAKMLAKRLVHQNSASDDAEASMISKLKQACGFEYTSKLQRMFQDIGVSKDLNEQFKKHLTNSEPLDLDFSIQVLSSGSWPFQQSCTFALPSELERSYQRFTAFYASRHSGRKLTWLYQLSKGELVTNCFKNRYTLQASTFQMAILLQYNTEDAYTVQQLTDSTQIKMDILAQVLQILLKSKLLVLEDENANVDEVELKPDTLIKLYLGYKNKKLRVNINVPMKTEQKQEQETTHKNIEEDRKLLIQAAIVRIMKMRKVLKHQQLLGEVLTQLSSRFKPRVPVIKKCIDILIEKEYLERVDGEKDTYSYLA
inactive: alvocidib -0.008 | Tubastatin A 0.008 | [1] 0.001 | defactinib -0.019 | [2] 0.013 | encorafenib 0 | [3] -0.042 | alisertib -0.01 | [4] 0.011 | gefitinib -0.038

CNDP2 (UniProt Q96KP4)
Sequence of UniProt Q96KP4 (Q96KP4 whole entry, looked up): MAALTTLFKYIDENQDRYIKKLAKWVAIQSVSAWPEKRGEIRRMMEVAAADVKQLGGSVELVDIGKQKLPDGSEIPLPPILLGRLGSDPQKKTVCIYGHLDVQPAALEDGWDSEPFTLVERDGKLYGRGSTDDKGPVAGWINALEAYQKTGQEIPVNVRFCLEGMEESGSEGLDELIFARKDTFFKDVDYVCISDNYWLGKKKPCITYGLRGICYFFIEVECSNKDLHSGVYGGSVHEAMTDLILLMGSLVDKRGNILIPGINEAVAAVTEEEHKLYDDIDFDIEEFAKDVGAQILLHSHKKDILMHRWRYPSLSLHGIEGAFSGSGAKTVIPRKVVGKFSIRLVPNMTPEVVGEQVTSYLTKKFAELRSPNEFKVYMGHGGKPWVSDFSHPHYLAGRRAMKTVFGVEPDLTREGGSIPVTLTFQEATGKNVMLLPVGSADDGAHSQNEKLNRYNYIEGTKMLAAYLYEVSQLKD
inactive: alvocidib -0.11 | Tubastatin A 0.039 | [1] 0.003 | defactinib 0.005 | [2] 0.1 | encorafenib -0.02 | [3] 0.002 | alisertib -0.031 | [4] 0.047 | gefitinib 0.013

CNOT2 (UniProt Q9NZN8)
Sequence of UniProt Q9NZN8 (Q9NZN8 whole entry, looked up): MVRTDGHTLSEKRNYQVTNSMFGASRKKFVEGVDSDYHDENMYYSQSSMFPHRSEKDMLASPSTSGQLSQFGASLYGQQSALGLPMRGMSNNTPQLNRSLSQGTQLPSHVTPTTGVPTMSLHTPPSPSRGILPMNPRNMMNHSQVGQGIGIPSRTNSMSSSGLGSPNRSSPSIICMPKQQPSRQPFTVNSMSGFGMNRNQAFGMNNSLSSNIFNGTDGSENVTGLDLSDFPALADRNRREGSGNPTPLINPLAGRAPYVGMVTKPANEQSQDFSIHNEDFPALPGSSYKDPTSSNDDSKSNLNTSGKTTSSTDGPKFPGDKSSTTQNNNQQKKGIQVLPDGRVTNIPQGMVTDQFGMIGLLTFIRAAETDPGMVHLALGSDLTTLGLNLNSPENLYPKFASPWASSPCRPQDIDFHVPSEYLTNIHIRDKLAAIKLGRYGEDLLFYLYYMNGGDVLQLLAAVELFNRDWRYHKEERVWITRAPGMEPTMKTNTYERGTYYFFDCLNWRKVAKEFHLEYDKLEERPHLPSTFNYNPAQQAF
inactive: alvocidib -0.003 | Tubastatin A -0.046 | [1] -0.002 | defactinib 0.001 | [2] -0.027 | encorafenib -0.002 | [3] 0.013 | alisertib -0.025 | [4] 0.008 | gefitinib 0.011

COG6 (UniProt Q9Y2V7)
Sequence of UniProt Q9Y2V7 (Q9Y2V7 whole entry, looked up): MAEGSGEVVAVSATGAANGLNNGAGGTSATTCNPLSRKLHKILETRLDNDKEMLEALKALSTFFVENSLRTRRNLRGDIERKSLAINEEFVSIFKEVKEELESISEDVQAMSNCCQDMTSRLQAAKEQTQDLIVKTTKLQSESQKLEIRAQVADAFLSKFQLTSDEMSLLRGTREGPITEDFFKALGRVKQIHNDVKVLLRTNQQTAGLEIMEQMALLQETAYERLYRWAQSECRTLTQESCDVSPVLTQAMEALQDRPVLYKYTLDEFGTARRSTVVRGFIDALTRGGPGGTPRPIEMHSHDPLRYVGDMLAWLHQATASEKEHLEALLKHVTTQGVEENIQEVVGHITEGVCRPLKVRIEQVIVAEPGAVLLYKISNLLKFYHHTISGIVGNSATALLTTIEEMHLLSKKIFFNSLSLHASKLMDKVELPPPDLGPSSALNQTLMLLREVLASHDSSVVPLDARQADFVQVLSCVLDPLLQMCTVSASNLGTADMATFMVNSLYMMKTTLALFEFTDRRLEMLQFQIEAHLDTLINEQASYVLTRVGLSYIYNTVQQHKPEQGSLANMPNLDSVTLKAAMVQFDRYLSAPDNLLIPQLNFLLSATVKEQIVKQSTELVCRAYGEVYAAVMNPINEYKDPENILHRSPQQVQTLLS
inactive: alvocidib 0.026 | Tubastatin A -0.062 | [1] 0.059 | defactinib -0.028 | [2] 0.059 | encorafenib -0.026 | [3] 0.034 | alisertib 0.016 | [4] -0.017 | gefitinib 0.006

CSNK1E (UniProt P49674)
Sequence of UniProt P49674 (P49674 whole entry, looked up): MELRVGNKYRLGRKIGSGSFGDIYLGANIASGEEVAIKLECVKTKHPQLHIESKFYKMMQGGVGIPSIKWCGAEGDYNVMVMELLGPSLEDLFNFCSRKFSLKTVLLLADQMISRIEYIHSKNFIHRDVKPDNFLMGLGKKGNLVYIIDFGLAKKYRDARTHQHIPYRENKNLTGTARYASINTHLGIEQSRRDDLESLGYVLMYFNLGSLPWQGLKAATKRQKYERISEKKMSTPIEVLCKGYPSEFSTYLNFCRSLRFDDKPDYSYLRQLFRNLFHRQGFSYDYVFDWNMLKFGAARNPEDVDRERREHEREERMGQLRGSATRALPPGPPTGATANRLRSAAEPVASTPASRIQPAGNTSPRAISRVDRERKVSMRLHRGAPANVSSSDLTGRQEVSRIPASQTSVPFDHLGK
inactive: alvocidib 0.021 | Tubastatin A -0.159 | [1] 0.129 | defactinib -0.017 | [2] 0.093 | encorafenib -0.032 | [3] 0.028 | alisertib -0.034 | [4] 0.048 | gefitinib 0.012

CHML (UniProt P26374)
inactive: alvocidib -0.019 | Tubastatin A 0.008 | [1] -0.004 | defactinib -0.025 | [2] 0.002 | encorafenib 0.003 | [3] 0.005 | alisertib 0.014 | [4] 0.011 | gefitinib 0.012

CLASP1 (UniProt Q7Z460)
inactive: alvocidib -0.057 | Tubastatin A -0.032 | [1] -0.005 | defactinib -0.037 | [2] -0.006 | encorafenib 0.058 | [3] 0.009 | alisertib 0.036 | [4] -0.001 | gefitinib 0.018

CNK3/IPCEF1 isoform 2 (UniProt G9CGD6)
inactive: alvocidib -0.483 | Tubastatin A -0.048 | [1] -0.012 | defactinib -0.082 | [2] -0.007 | encorafenib 0.041 | [3] -0.062

DPM1 (UniProt O60762)
inactive: alvocidib 0.084 | Tubastatin A 0.055 | [1] -0.005 | defactinib 0.037 | [2] 0.041 | encorafenib 0.01 | [3] 0.083 | alisertib 0.047 | [4] 0.013 | gefitinib -0.041

CSNK2B (UniProt P67870)
Sequence of UniProt P67870 (P67870 whole entry, looked up): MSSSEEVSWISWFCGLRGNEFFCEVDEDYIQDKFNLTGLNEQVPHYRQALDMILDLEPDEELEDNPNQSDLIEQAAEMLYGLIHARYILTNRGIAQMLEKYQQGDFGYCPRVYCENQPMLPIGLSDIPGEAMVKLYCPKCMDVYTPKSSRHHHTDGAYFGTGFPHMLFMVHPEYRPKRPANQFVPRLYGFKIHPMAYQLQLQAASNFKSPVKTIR
active: [1] 0.324
inactive: alvocidib -0.005 | Tubastatin A -0.012 | defactinib 0.025 | [2] 0.053 | encorafenib -0.026 | [3] -0.006 | alisertib -0.054 | [4] 0.052 | gefitinib -0.022

DMXL1 (UniProt Q9Y485)
inactive: alvocidib 0.01 | Tubastatin A -0.014 | [1] 0.019 | defactinib 0.024 | [2] 0.012 | encorafenib 0.055 | [3] -0.015 | alisertib -0.031 | [4] 0.009 | gefitinib 0.038

COQ8A (UniProt Q8NI60)
inactive: alvocidib 0.051 | Tubastatin A -0.06 | [1] 0.384 | defactinib 0 | [2] 0.079 | encorafenib 0.145 | [3] -0.009 | alisertib -0.023 | [4] 0.009 | gefitinib 0.447

CTNNBL1 (UniProt Q8WYA6)
active: [2] 0.417
inactive: alvocidib 0.027 | Tubastatin A 0.148 | [1] -0.004 | defactinib -0.015 | encorafenib 0.023 | [3] 0.101 | alisertib -0.013 | [4] -0.027 | gefitinib 0.022

CHEK1 (UniProt O14757)
inactive: alvocidib 0.01 | Tubastatin A 0.072 | [1] -0.063 | defactinib -0.021 | [2] -0.002 | encorafenib 0.002 | [3] -0.008 | alisertib 0.008 | [4] -0.178 | gefitinib 0.013

CHUK (UniProt O15111)
inactive: alvocidib 0.029 | Tubastatin A -0.203 | [1] 0.077 | defactinib 0.089 | [2] -0.039 | encorafenib -0.021 | [3] 0.121 | alisertib 0.018 | [4] 0.052 | gefitinib -0.06

DIAPH1 (UniProt O60610)
inactive: alvocidib 0.03 | Tubastatin A 0 | [1] -0.003 | defactinib -0.018 | [2] -0.013 | encorafenib 0.003 | [3] 0.051 | alisertib 0.005 | [4] 0.006 | gefitinib -0.001

CHURC1 isoform 2 (UniProt Q8WUH1)
Sequence of UniProt Q8WUH1 (Q8WUH1 whole entry, looked up): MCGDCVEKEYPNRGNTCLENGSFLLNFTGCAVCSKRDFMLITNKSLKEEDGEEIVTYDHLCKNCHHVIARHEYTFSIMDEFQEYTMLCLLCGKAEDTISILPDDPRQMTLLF
inactive: alvocidib 0.002 | Tubastatin A 0.002 | [1] 0 | defactinib 0.051 | [2] 0.024 | encorafenib -0.068 | [3] -0.005 | alisertib 0.013 | [4] -0.145 | gefitinib -0.025

COTL1 (UniProt Q14019)
Sequence of UniProt Q14019 (Q14019 whole entry, looked up): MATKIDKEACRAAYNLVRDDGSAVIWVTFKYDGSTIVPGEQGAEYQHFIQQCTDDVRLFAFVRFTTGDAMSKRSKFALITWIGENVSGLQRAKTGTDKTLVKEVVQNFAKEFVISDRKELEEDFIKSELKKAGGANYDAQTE
inactive: alvocidib 0.021 | Tubastatin A 0.004 | [1] -0.021 | defactinib -0.04 | [2] -0.008 | encorafenib -0.033 | [3] -0.029 | alisertib -0.009 | [4] -0.001 | gefitinib -0.002

DHCR7 (UniProt Q9UBM7)
Sequence of UniProt Q9UBM7 (Q9UBM7 whole entry, looked up): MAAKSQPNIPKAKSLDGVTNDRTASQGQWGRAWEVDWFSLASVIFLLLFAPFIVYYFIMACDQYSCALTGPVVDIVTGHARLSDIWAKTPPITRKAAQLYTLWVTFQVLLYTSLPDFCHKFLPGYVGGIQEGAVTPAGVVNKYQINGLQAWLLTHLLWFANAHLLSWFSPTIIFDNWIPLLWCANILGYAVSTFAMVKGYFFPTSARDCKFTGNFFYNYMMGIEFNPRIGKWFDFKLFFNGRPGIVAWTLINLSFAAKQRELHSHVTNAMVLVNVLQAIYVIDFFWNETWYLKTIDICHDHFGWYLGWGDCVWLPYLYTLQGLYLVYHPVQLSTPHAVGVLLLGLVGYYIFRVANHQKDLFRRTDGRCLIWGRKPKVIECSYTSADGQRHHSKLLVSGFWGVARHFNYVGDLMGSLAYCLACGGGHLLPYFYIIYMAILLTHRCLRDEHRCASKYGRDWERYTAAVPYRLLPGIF
inactive: alvocidib -0.008 | Tubastatin A -0.038 | [1] -0.008 | defactinib 0.016 | [2] -0.031 | encorafenib 0.019 | [3] 0.037 | alisertib 0.029 | [4] -0.008 | gefitinib -0.035

COX20 isoform 2 (UniProt Q5RI15)
inactive: alvocidib 0.102 | Tubastatin A -0.012 | [1] 0.01 | defactinib -0.007 | [2] 0.06 | encorafenib -0.103 | [3] 0.022 | alisertib 0.001 | [4] -0.033 | gefitinib -0.009

DIAPH3 (UniProt Q9NSV4)
inactive: alvocidib 0.041 | Tubastatin A -0.195 | [1] 0.004 | defactinib -0.024 | [2] -0.027 | encorafenib 0.118 | [3] 0.085 | alisertib 0.056 | [4] -0.015 | gefitinib 0.06

CPT1A (UniProt P50416)
Sequence of UniProt P50416 (P50416 whole entry, looked up): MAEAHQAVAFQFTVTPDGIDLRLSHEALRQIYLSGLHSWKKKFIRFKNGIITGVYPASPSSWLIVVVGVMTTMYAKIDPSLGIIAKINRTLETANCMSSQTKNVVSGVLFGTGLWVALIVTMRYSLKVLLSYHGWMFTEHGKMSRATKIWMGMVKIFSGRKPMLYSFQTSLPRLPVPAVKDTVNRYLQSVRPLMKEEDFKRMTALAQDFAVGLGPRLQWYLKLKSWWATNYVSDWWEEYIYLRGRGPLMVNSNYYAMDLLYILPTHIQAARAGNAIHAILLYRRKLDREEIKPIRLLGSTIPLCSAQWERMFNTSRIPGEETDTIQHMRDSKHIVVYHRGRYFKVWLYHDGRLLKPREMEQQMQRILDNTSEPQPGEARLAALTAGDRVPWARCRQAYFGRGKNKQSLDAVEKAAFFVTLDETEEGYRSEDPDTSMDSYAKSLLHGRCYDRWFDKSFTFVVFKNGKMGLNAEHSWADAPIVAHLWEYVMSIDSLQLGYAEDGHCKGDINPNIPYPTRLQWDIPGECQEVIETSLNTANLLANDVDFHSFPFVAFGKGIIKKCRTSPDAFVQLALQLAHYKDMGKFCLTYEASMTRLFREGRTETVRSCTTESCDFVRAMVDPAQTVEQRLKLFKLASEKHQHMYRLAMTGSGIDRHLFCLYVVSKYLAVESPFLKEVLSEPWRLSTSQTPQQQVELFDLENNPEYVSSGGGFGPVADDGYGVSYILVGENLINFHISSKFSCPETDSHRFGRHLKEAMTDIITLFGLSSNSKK
inactive: Tubastatin A 0.261 | [1] 0.004 | defactinib -0.053 | [2] 0.113 | encorafenib 0.036 | [3] 0.078 | alisertib -0.014 | [4] -0.051 | gefitinib 0.031
active: alvocidib 0.407

CSNK2A1 (UniProt P68400)
Sequence of UniProt P68400 (P68400 whole entry, looked up): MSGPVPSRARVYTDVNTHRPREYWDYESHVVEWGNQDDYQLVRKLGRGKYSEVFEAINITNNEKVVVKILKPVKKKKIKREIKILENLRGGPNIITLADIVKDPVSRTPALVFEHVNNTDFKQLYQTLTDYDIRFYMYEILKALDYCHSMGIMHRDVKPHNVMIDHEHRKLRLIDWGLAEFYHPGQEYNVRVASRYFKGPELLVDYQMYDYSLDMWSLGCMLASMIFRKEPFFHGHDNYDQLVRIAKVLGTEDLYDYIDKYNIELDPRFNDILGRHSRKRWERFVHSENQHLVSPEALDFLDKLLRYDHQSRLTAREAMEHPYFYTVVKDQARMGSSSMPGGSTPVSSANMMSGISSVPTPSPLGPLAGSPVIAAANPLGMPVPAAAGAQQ
active: [1] 0.337
inactive: alvocidib 0.077 | Tubastatin A 0.019 | defactinib 0.056 | [2] -0.002 | encorafenib -0.004 | [3] -0.005 | alisertib 0.012 | [4] 0.112 | gefitinib -0.024

DCTN1 isoform 4 (UniProt Q14203)
inactive: alvocidib 0.3 | Tubastatin A -0.254 | [1] 0.212 | defactinib -0.046 | [2] 0.105 | encorafenib 0.078 | [3] -0.064 | alisertib 0.107 | [4] -0.05 | gefitinib 0.051

CSK (UniProt P41240)
inactive: alvocidib 0.076 | Tubastatin A -0.088 | [1] 0.262 | defactinib 0.068 | [2] -0.027 | encorafenib -0.026 | [3] -0.063 | alisertib 0.072 | [4] -0.008 | gefitinib -0.01
